# The whole screen tested about 310,000 compounds, of which about 14,000 (4.5%) showed an effect of 50% or more. The effect is printed as a negative number. The list comes from a sample in which strong results are over-represented; it also holds similar structures and randomly drawn compounds.
# Biological target: human ether-à-go-go-related gene (hERG) potassium channel (human, UniProt Q12809)
# Assay: primary screen, population patch clamp on CHO cells stably expressing hERG; higher = less effect of the substance
# 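Also: peak tail current of the secondary pulse compared with the same well before compound.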
# human ether-à-go-go-related gene (hERG) potassium channel, sequence (Q12809 whole entry, looked up): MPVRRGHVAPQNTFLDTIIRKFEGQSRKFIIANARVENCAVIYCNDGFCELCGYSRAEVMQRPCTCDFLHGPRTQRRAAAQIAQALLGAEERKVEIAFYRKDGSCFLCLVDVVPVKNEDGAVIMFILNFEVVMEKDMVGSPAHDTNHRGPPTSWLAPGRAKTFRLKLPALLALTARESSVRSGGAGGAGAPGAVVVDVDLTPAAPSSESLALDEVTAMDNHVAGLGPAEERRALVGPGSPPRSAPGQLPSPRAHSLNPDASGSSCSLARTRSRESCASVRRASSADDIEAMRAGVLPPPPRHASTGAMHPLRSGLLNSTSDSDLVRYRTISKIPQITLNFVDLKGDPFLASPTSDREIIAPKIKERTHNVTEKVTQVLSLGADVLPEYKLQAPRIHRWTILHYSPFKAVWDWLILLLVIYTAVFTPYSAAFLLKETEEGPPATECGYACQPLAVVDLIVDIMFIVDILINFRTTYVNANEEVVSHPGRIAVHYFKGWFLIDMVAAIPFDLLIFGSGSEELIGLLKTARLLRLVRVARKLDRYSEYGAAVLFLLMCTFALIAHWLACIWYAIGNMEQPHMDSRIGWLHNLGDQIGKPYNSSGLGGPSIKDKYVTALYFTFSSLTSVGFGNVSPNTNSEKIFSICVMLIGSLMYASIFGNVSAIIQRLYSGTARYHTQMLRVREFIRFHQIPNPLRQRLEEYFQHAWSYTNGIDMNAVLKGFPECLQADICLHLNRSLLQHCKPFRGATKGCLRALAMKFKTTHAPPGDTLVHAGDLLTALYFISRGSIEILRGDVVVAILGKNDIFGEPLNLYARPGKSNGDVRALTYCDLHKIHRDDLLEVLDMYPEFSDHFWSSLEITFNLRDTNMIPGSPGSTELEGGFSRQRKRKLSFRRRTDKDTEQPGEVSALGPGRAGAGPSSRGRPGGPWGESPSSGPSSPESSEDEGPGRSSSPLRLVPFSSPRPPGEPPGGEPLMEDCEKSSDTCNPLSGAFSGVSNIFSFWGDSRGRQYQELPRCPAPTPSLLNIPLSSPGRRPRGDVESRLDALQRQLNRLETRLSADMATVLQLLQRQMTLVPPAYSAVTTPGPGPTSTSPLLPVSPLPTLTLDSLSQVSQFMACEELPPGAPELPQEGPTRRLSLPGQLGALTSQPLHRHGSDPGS
row,SMILES,"hERG current change (%, negative = inhibition) at 10uM [%]"
1,CCOc1cc(/C=N/NC(=O)Cc2ccc(C(F)(F)F)cc2[N+](=O)[O-])c(Br)cc1OC,8.3
2,CCn1cc(CN2CCCC(C(=O)Nc3ccc(-c4cscn4)cc3)C2)c(C)n1 (stereo not shown),-8.71
3,CCCCCCn1c(NCC)nc2c1c(=O)[nH]c(=O)n2C,-14.7
4,Nc1nonc1C(=O)NCCNC(=O)c1ccccc1F,4.12
5,Cn1c(NC(=O)C(C)(C)Oc2ccc(Cl)cc2)cc(=O)n(C)c1=O,-15
6,O=C(/C=C/c1ccc(Cl)c(Cl)c1)N1CCOCC1,-1.3
7,O=C(CCCCCBr)N1CCC(CC2CC(c3ccc(Cl)cc3)=NO2)(C(=O)NCC2CCCCC2)CC1 (stereo not shown),-74.6
8,COc1cc(-c2noc(C)n2)cc(OC)c1OC,13.4
9,CCCCCOC(=O)c1c(N)n(CCOC)c2nc3ccccc3nc12,-70.2
10,CC12CCC(=O)N1C(C(=O)OCC(=O)Nc1cccc(Br)c1)CS2 (stereo not shown),6.89
11,COc1ccc(NC(=O)c2ccc(NC(=O)CSc3nccc(=O)[nH]3)cc2)cc1,15.4
12,CC(C)(C)NC(=O)CN(C(=O)C1CSC(=O)C1)c1ccccc1F (stereo not shown),-0.923
13,COC(=O)CSc1[nH]c(=O)cc(C)c1C#N,19.9
14,c1ccc(-c2noc(-c3ccc4c(c3)OCO4)n2)cc1,-3.33
15,O=C(Cc1cccs1)N/N=C/c1ccccn1,-7.62
16,COc1ccc([C@H]2CC(=O)C=C(c3cccc(OCc4ccccc4)c3)C2)cc1,10.8
17,Cc1cccc2c3c([nH]c12)CCN(C)C3,10
18,CC(=O)Oc1ccccc1N(C(C)=O)S(=O)(=O)c1ccc2ccccc2c1,7.06
19,O=C(CC1C(=O)NCCN1Cc1ccoc1)NCCc1ccc(Cl)cc1 (stereo not shown),-53.7
20,c1ccc2c(Nc3ccc(N4CCOCC4)cc3)nc(N3CCOCC3)nc2c1,-48.5
21,CN(C)CCOC(=O)C12CC3(C)CC(C)(CC(C)(C3)C1)C2.Cl,-7.13
22,CCC(=O)N1CCN(c2ccccc2NC(=O)COc2cccc(C)c2)CC1,-38.2
23,Cc1ccccc1OCCNc1cc(N2CCCCC2)ccc1[N+](=O)[O-],-17.2

row,SMILES,"hERG current change (%, negative = inhibition) at 10uM [%]"
1,CCOC(=O)c1[nH]c2ccccc2c1NC(C)=O,-3.18
2,O=S(=O)(c1ccc(Br)cc1)N1CCN=C1SCc1cccc(F)c1,8.08
3,CC/C=C/C(=O)N1CC2(CC(c3cccc(NC(=O)CC)c3)=NO2)C[C@H]1C(N)=O (stereo partly shown),13.6
4,O=C(OCc1ccc(Br)cc1)c1cccc(S(=O)(=O)N2CCCC2)c1,-6.47
5,CCOC(=O)c1sc2nc(CC(=O)OC)nc(NCC(=O)OC)c2c1C,-9.05
6,COc1ccc(CNCCc2ccc3c(c2)OCO3)c(OC)c1OC.O=C(O)C(=O)O,-29.9
7,CCOc1ccc(C(=O)N2CCN(C(=O)c3ccco3)CC2)cc1OCC,-5.57
8,N=c1c2c(-c3ccccc3)c(-c3ccccc3)n(Cc3ccco3)c2ncn1CCN1CCOCC1,-75.9
9,Cc1ccc(CN2CCN(CC(=O)NCc3ccc(Cl)cc3)C2=O)cc1,-50.4
10,COc1cccc(-n2c(C)nn(CCOc3ccccc3)c2=O)c1,8.58
11,CN(C)c1cc(C(F)(F)F)nc(-c2ccccn2)n1,-0.728
12,O=C(O)/C(=C\c1cccs1)c1ccccc1,0.00478
13,CSC1=N/C(=C\c2ccccc2F)C(=O)S1,-3.24
14,CCN(CC)CCCn1c2c(c(SCC(=O)N3CCc4ccccc43)nc1=O)CCC2,-78.6
15,O=C(NNC(=O)C1COc2ccccc2O1)c1cccc([N+](=O)[O-])c1 (stereo not shown),-7.35
16,Cc1cccc(NC(=O)[C@@H](CC(C)C)NC(=O)[C@@H]2Cc3ccccc3CN2)c1,-40.7
17,Cc1ccc(C(=O)N/C(=C\c2cccnc2)c2nc3ccccc3[nH]2)cc1,-19.7
18,C=CCn1c(SCC(=O)NCc2ccco2)nc2sc(C)c(C)c2c1=O,3.62
19,Cl.OC1(c2ccc(F)cc2)CCN(Cc2ccccc2)C1 (stereo not shown),-15.1
20,CCN(c1ccccc1)S(=O)(=O)c1ccc(OC)c(NC(=O)CCc2nc3ccccc3c(=O)[nH]2)c1,-51.2
21,Cc1nn(Cc2ccc(F)cc2Cl)c(C)c1[N+](=O)[O-],-1.01
22,COc1cc(C(=O)Nc2ccc3c(c2)OCO3)ccc1-n1cnnn1,-15.6
23,CCn1cc(C(=O)NCCCN(CC(C)C)CC(C)C)c(=O)c2cc(S(=O)(=O)N(C)C3CCCCC3)ccc21,-69.6

# — article PMC4336329 (PLoS ONE, 2015)
